# Source: the supplement of paper PMC12350171
# Structures can show the parent of a compound that is named as a salt.
# System: Haemophilus parainfluenzae
# Test: growth AUC normalised to DMSO control (fraction of control); higher = less growth inhibition, active = hit call of the paper
# Conditions: 20 µM;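 active = AUC significantly below DMSO controls by Student t-fit with adjusted P under 0.01; inactive = not significantly reduced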
# Method in brief: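 For the AUC endpoint, growth curves were integrated by the trapezoidal rule up to the exponential-to-stationary transition and normalised to DMSO controls on the same plate. The curves came from OD578 readings taken hourly for 24 h, in three biological replicates. Pathogens had been passaged anaerobically twice and inoculated at an OD578 of 0.01 into pre-reduced mGAM plates carrying 20 μM compound and 1% DMSO, sealed with breathable membranes. Medium for Haemophilus parainfluenzae also contained hemin and NAD.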
row,SMILES,growth AUC normalised to DMSO control
1,Cc1ccc2c(c1)c1c3n2CCNC3CCC1 (stereo not given) [Pirlindole mesylate],0.995 (inactive)
2,Cc1ccc(S(=O)(=O)NC(=O)NN2CCCCCC2)cc1 [Tolazamide],1.04 (inactive)
3,Nc1nc(=O)n([C@@H]2CS[C@H](CO)O2)cc1F [(-) Emtricitabine],0.97 (inactive)
4,Oc1c(I)cc(Cl)c2cccnc12 [Clioquinol],1.03 (inactive)
5,CCc1nn(CCCN2CCN(c3cccc(Cl)c3)CC2)c(=O)n1CCOc1ccccc1 [Nefazodone hydrochloride],0.942 (inactive)
6,O=C1CCc2ccc(OCCCCN3CCN(c4cccc(Cl)c4Cl)CC3)cc2N1 [Aripiprazole],0.994 (inactive)
7,CCCc1nn(C)c2c(=O)[nH]c(-c3cc(S(=O)(=O)N4CCN(C)CC4)ccc3OCC)nc12 [Sildenafil],1.1 (inactive)
8,CC1(C)[C@@H](OC(=O)CCC(=O)O)CC[C@]2(C)[C@H]3C(=O)C=C4[C@@H]5C[C@@](C)(C(=O)O)CC[C@]5(C)CC[C@@]4(C)[C@]3(C)CC[C@@H]12 [Carbenoxolone disodium salt],0.964 (inactive)
9,CC1c2cccc(O)c2C(O)=C2C(=O)C3(O)C(O)=C(C(N)=O)C(=O)C(N(C)C)C3C(O)C21 (stereo not given) [Doxycycline hydrochloride],0.0238 (active)
10,Cc1ncc([N+](=O)[O-])n1CC(O)CCl (stereo not given) [Ornidazole],1 (inactive)
11,CC(=O)CC(c1ccccc1)c1c(O)c2ccccc2oc1=O (stereo not given) [Warfarin],1.02 (inactive)
12,COc1ccc(NS(=O)(=O)c2ccc(N)cc2)nn1 [Sulfamethoxypyridazine],1.04 (inactive)
13,Cc1cccc(C)c1NC(=O)C1CCCCN1C (stereo not given) [Mepivacaine hydrochloride],1.07 (inactive)
14,"CC(C)NCC(O)c1ccc(O)c(O)c1 (single isomer, unassigned; (+)) [(+) Isoproterenol-(+)-bitartrate salt]",1.02 (inactive)
15,CS(=O)(=O)c1ccc([C@@H](O)[C@@H](CO)NC(=O)C(Cl)Cl)cc1 [Thiamphenicol],0.032 (active)
16,CC(=O)[C@H]1CC[C@H]2[C@@H]3CCC4=CC(=O)CC[C@]4(C)[C@H]3CC[C@]12C [Progesterone],1.03 (inactive)
17,CC(=O)O[C@]1(C(C)=O)CC[C@H]2[C@@H]3C=C(C)C4=CC(=O)CC[C@]4(C)[C@H]3CC[C@@]21C [Megestrol acetate],1.06 (inactive)
18,O=C1OCCN1/N=C/c1ccc([N+](=O)[O-])o1 [Furazolidone],0.361 (active)
19,CC1CS(=O)(=O)CCN1/N=C/c1ccc([N+](=O)[O-])o1 (stereo not given) [Nifurtimox],0.596 (active)
20,CS(=O)(=O)Nc1ccc([N+](=O)[O-])cc1Oc1ccccc1 [Nimesulide],0.982 (inactive)
21,CC(NCCc1ccc(O)cc1)C(O)c1ccc(O)cc1 (stereo not given) [Ritodrine hydrochloride],1 (inactive)
22,Nc1c(Br)cc(Br)cc1CN[C@H]1CC[C@H](O)CC1 [Ambroxol hydrochloride],0.988 (inactive)
23,CC[C@H](C)C(=O)O[C@H]1CCC=C2C=C[C@H](C)[C@H](CC[C@@H]3C[C@@H](O)CC(=O)O3)[C@H]21 [Mevastatin],0.978 (inactive)
24,O=C(Cn1ccnc1[N+](=O)[O-])NCCO [Etanidazole],0.929 (inactive)
25,O=C(O)c1cn(C2CC2)c2cc(N3CCNCC3)c(F)cc2c1=O [Ciprofloxacin hydrochloride monohydrate],0.0495 (active)
